Hit rate of the full screen: of about 96,000 compounds, about 100 (0.1%) were called active.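 The calls were made as follows: active = displacement above 50% at 20 µM plus a fluorescence interference ratio under 1.5; inactive = the rest.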 What follows is part of a selection rich in actives, with near analogues and random picks from the rest. Entries with a potency or affinity are not part of this list.
target: Bcl-2-like protein 10 (Homo sapiens) (UniProt Q9HD36); assay: Bcl-B/TR3 peptide binding disruption – biochemical, fluorescence polarization, FITC-TR3 peptide, selectivity assay for Bfl-1 inhibitor project, primary screen (AID 748); conditions: FP displacement of FITC-TR3 peptide from Bcl-B; at 20 µM; hits give high values;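 also: plate controls were wells without compound for no effect and wells lacking Bcl-B protein for full effect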

displacement, inactive:
CC(=O)Nc1ccc(NC(=O)C(C)n2nc([N+](=O)[O-])c(Br)c2C)cc1 (centres undefined) -5.9%
Cc1ccc(Cc2cnc(NC(=O)C3CCCO3)s2)cc1 (centres undefined) 0.1%
COc1cccc(OCC(=O)NC2CCCCC2)c1 -1.4%
CCOC(=O)CNC(=O)c1c2c(nc3ccccc13)CCCC2 7.2%
O=C1CCCC2=C1C(c1ccco1)Nc1ccc(C(=O)c3ccccc3)cc1N2 (centres undefined) 22.2%
O=C(CCS(=O)(=O)c1ccc(Br)cc1)N1CCN(Cc2ccccc2)CC1 -5%
COc1cc(NC(=O)C2CCCCC2)c2ncccc2c1 -2.9%
Cc1cc(C)cc(NC(=O)Cn2cc3c(n2)CCCCC3)c1 2.8%
O=C(CSc1ccccc1Cl)c1ccco1 3.7%
Cc1ccc2c(Cl)cc(Cl)c(OCC(=O)NC(=O)NCc3ccco3)c2n1 -8%
CCc1nnc(NC(=O)c2cnccn2)s1 -1%
O=C(c1coc(=O)c(Br)c1)N1CCCc2ccccc21 18%
Cc1nnc(-c2cccc(Br)c2)c2cn(-c3ccccc3Cl)nc12 7.2%
Cc1ccc(S(=O)(=O)N2CCOCC2)cc1C(=O)OCC(=O)N1c2ccccc2NC(=O)C1(C)C 25%
Cc1cc(-c2csc(N)n2)c(C)n1CCC(C)C 1.9%
CC1Cc2ccccc2N1C(=O)CSc1nc2cc3c(cc2cc1C#N)OCO3 (centres undefined) 3.7%
Cc1ccc(S(=O)(=O)N2CCCC2)cc1C(=O)O 27.9%
O=C(CNC(=O)c1ccco1)NCC(=O)OCc1ccccc1Br -3.7%
Cc1cc(N)ccc1-n1c(C)ccc1C -6.6%
COc1ccc(CCNc2nc3c(c(=O)n(C)c(=O)n3C)n2C)cc1OC 8.6%
COc1cc(C(=O)NCCC(=O)NCCCN2CCCCC2C)cc(OC)c1OC (centres undefined) -7%
Cc1ccc(CSCCNC(=O)c2ccc(N(C)S(=O)(=O)c3ccccc3)cc2)cc1 0%
COc1ccccc1N1CCN(C(=O)c2ccc(Br)s2)CC1 -4.4%
CCn1c(SCC(=O)OC)nc2sc3c(c2c1=O)CCC3 46.6%
Cc1cccc(C(=O)NNC2=C(C(=O)C(F)(F)F)CCC2)c1O 10.3%
CC(=O)N1CCN(S(=O)(=O)c2ccc(S(=O)(=O)NC3CC3)cc2)CC1 -5.1%
CC(C(=O)OCC(=O)Nc1ncc(Cl)cc1Cl)N1C(=O)c2ccccc2C1=O (centres undefined) 21.3%
Cc1c(N2C(=O)c3ccccc3C2=O)c(=O)n(-c2ccccc2)n1C 3.3%
CCOCCCNC(=O)C1CCN(C(=O)N(C)C)CC1 3.4%

Reference: PubChem BioAssay AID748 (Sanford-Burnham Center for Chemical Genomics, 2007)
